From the supplement of paper PMC12067926

Assays:
Experiment in all cases: relative growth (AUC of 72 h growth curve relative to DMSO control, dAUC) (ratio); higher = more growth (less inhibition), active = hit call of the paper
Settings in all cases: 20 µM;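 active = growth AUC significantly below the DMSO wells by Dunnett test; inactive = the rest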
[1] = compound: C=CCOC(Cn1ccnc1)c1ccc(Cl)cc1Cl
Procedure, shortened: (§1)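 Bacterial isolates from Icelandic stream sediments and Silwood Park soil, plus whole sediment communities, were grown to carrying capacity in Luria–Bertani medium, then diluted 1:100 into 96-well plates with each chemical at 20 µM (1% DMSO). A600 was read hourly for 72 h on a plate reader, with brief shaking before each read. Relative growth (dAUC) is the spline-integrated area under the growth curve, averaged over three biological replicates and divided by the mean of the DMSO controls.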

[2] = compound: CC(=O)CC(c1ccccc1)c1c(O)c2ccccc2oc1=O
Procedure, shortened: as §1

[3] = compound: CC1COc2ccccc2N1C(=O)C(Cl)Cl
Procedure, shortened: as §1

[4] = compound: CCCCC(CC)CN1C(=O)[C@@H]2[C@H](C1=O)[C@@H]1C=C[C@H]2C1 (mixture of isomers)
Procedure, shortened: as §1

[5] = compound: CCCCCCCCc1c(CC)nc2ncnn2c1N
Procedure, shortened: as §1

[6] = compound: CCCCOCCOCCOCc1cc2c(cc1CCC)OCO2
Procedure, shortened: as §1

[7] = compound: CCCOC(=O)NCCCN(C)C
Procedure, shortened: as §1

[8] = compound: COC(=O)c1csc(C)c1S(=O)(=O)NC(=O)n1nc(OC)n(C)c1=O
Procedure, shortened: as §1

[9] = compound: Cc1ccc(C(C)NC(=O)[C@@H](NC(=O)OC(C)C)C(C)C)cc1
Procedure, shortened: as §1

[10] = compound: Cc1nn(C)c(Oc2ccccc2)c1/C=N/OCc1ccc(C(=O)OC(C)(C)C)cc1
Procedure, shortened: as §1

[11] = compound: Cn1cc(C(=O)Nc2ccc(F)cc2-c2ccc(Cl)c(Cl)c2)c(C(F)F)n1
Procedure, shortened: as §1

[12] = compound: Cn1cc(C(=O)Nc2ccccc2-c2cc(F)c(F)c(F)c2)c(C(F)F)n1
Procedure, shortened: as §1

[13] = compound: O=C(NCc1ncc(C(F)(F)F)cc1Cl)c1c(Cl)cccc1Cl
Procedure, shortened: as §1

[14] = compound: Oc1c(Cl)cc(Cl)c(Cl)c1Cc1c(O)c(Cl)cc(Cl)c1Cl
Procedure, shortened: as §1

[15] = compound: S=C([S-])NCCNC(=S)[S-].S=C([S-])NCCNC(=S)[S-].[Mn+2].[Zn+2]
Procedure, shortened: as §1

[16] = compound: c1ccc2[nH]c(-c3cscn3)nc2c1
Procedure, shortened: as §1

Target | relative growth [1] | relative growth [2] | relative growth [3] | relative growth [4] | relative growth [5] | relative growth [6] | relative growth [7] | relative growth [8] | relative growth [9] | relative growth [10] | relative growth [11] | relative growth [12] | relative growth [13] | relative growth [14] | relative growth [15] | relative growth [16]
Pseudomonas 2 (Pseudomonas vancouverensis) | 0.914 (inactive) | 1 (inactive) | 0.989 (inactive) | 1.01 (inactive) | 0.969 (inactive) | 0.974 (inactive) | 0.987 (inactive) | 1.02 (inactive) | 0.996 (inactive) | 1.11 (inactive) | 0.967 (inactive) | 1.01 (inactive) | 0.98 (inactive) | 0.0738 (active) | 0.947 (inactive) | 0.959 (inactive)
Carnobacterium 1 (Carnobacterium gallinarum) | 0.879 (inactive) | 0.827 (inactive) | 0.955 (inactive) | 0.823 (inactive) | 1.13 (inactive) | 0.363 (inactive) | 0.986 (inactive) | 1.17 (inactive) | 1.01 (inactive) | 0.951 (inactive) | 0.779 (inactive) | 1 (inactive) | 1.16 (inactive) | 0.00936 (active) | 0.913 (inactive) | 0.908 (inactive)
Oryzobacter 1 (Oryzobacter terrae) | 0.0303 (active) | 1.04 (inactive) | 1.15 (inactive) | 1.27 | 1.07 (inactive) | 1.18 (inactive) | 1.02 (inactive) | 1.13 (inactive) | 1.09 (inactive) | 1.17 (inactive) | 1.12 (inactive) | 0.91 (inactive) | 1.06 (inactive) | 0.00191 (active) | 0.909 (inactive) | 1.15 (inactive)
Community 4 | 0.814 (inactive) | 0.952 (inactive) | 0.85 (inactive) | 0.807 (inactive) | 0.98 (inactive) | 0.824 (inactive) | 0.992 (inactive) | 1.09 (inactive) | 0.867 (inactive) | 1.11 (inactive) | 0.837 (inactive) | 1.1 (inactive) | 0.943 (inactive) | 0.435 (active) | 1.13 (inactive) | 0.997 (inactive)
Argrobacterium 1 (Agrobacterium sp.) | 1.11 (inactive) | 0.978 (inactive) | 1.03 (inactive) | 1.13 (inactive) | 1.04 (inactive) | 0.946 (inactive) | 0.985 (inactive) | 1.01 (inactive) | 1.01 (inactive) | 1.17 (inactive) | 0.953 (inactive) | 0.918 (inactive) | 1.02 (inactive) | 0.705 (active) | 1.14 (inactive) | 0.852 (inactive)
Hymenobacter 1 (Hymenobacter glaciei) | 0.768 (inactive) | 1.08 (inactive) | 0.952 (inactive) | 0.932 (inactive) | 1.05 (inactive) | 0.845 (inactive) | 1.07 (inactive) | 1.08 (inactive) | 0.999 (inactive) | 1.06 (inactive) | 0.927 (inactive) | 0.91 (inactive) | 1 (inactive) | 0.00356 (active) | 0.998 (inactive) | 0.917 (inactive)
Aeromonas 3 (Aeromonas popoffii) | 0.933 (inactive) | 0.992 (inactive) | 0.988 (inactive) | 0.988 (inactive) | 1 (inactive) | 1.04 (inactive) | 1.02 (inactive) | 1.03 (inactive) | 1.03 (inactive) | 1.01 (inactive) | 0.999 (inactive) | 1.04 (inactive) | 1.04 (inactive) | 0.00174 (active) | 1.11 (inactive) | 1.04 (inactive)
Sphingomonas 2 (Sphingomonas sp.) | 0.991 (inactive) | 1.2 (inactive) | 1.09 (inactive) | 1.07 (inactive) | 1.13 (inactive) | 0.821 (inactive) | 0.956 (inactive) | 1.14 (inactive) | 1.08 (inactive) | 1.14 (inactive) | 0.555 (active) | 1.02 (inactive) | 1.09 (inactive) | 0.0196 (active) | 0.975 (inactive) | 1.02 (inactive)
Paenibacillus 1 (Paenibacillus castaneae) | 0.0487 (active) | 0.878 (inactive) | 0.947 (inactive) | 0.923 (inactive) | 0.906 (inactive) | 1 (inactive) | 1.08 (inactive) | 1.03 (inactive) | 0.947 (inactive) | 0.866 (inactive) | 0.835 (inactive) | 1.01 (inactive) | 1.04 (inactive) | 0.0147 (active) | 0.978 (inactive) | 0.987 (inactive)
Rhizobium 1 (Rhizobium herbae) | 0.836 (inactive) | 0.893 (inactive) | 1.03 (inactive) | 0.888 (inactive) | 0.952 (inactive) | 1.04 (inactive) | 1.06 (inactive) | 0.92 (inactive) | 1.02 (inactive) | 1.02 (inactive) | 0.332 (active) | 0.185 (active) | 0.977 (inactive) | 0.0348 (active) | 1.09 (inactive) | 1.14 (inactive)
Aeromonas 1 (Aeromonas sp. AE235) | 0.944 (inactive) | 0.96 (inactive) | 0.999 (inactive) | 0.966 (inactive) | 0.969 (inactive) | 0.979 (inactive) | 0.944 (inactive) | 1.04 (inactive) | 0.959 (inactive) | 1.02 (inactive) | 0.985 (inactive) | 1.03 (inactive) | 0.991 (inactive) | 0.000683 (active) | 0.955 (inactive) | 0.952 (inactive)
Pseudomonas 4 (Pseudomonas peli) | 0.952 (inactive) | 0.978 (inactive) | 0.938 (inactive) | 0.959 (inactive) | 0.99 (inactive) | 0.961 (inactive) | 0.995 (inactive) | 1.03 (inactive) | 0.968 (inactive) | 1.01 (inactive) | 0.979 (inactive) | 0.992 (inactive) | 0.981 (inactive) | 0.00176 (active) | 0.927 (inactive) | 0.928 (inactive)
Bacillus 1 (Bacillus foraminis) | 0.916 (inactive) | 1.09 (inactive) | 0.965 (inactive) | 1.04 (inactive) | 1.05 (inactive) | 1.03 (inactive) | 1.01 (inactive) | 1.11 (inactive) | 0.884 (inactive) | 1.07 (inactive) | 0.918 (inactive) | 1.06 (inactive) | 1.08 (inactive) | 0.408 (active) | 1.05 (inactive) | 0.853 (inactive)
Arthrobacter 2 (Arthrobacter humicola) | 0.195 (active) | 0.972 (inactive) | 0.871 (inactive) | 0.869 (inactive) | 0.929 (inactive) | 0.384 (active) | 1.07 (inactive) | 1 (inactive) | 0.87 (inactive) | 0.771 (inactive) | 0.627 (inactive) | 0.983 (inactive) | 0.96 (inactive) | 0.00995 (active) | 0.932 (inactive) | 1.19 (inactive)
Arthrobacter 3 (Arthrobacter sp.) | 0.33 (active) | 0.933 (inactive) | 1.01 (inactive) | 1.02 (inactive) | 0.981 (inactive) | 1.02 (inactive) | 1.02 (inactive) | 1.04 (inactive) | 0.922 (inactive) | 1 (inactive) | 0.725 (inactive) | 0.968 (inactive) | 0.978 (inactive) | 0.0157 (active) | 0.821 (inactive) | 0.921 (inactive)
Community 6 | 0.861 (inactive) | 0.916 (inactive) | 0.942 (inactive) | 0.75 (inactive) | 1.02 (inactive) | 0.907 (inactive) | 1.02 (inactive) | 1.01 (inactive) | 0.928 (inactive) | 0.712 (inactive) | 0.852 (inactive) | 1.06 (inactive) | 0.966 (inactive) | 0.442 (active) | 1.16 (inactive) | 1.01 (inactive)
Microbacterium 1 (Microbacterium arborescens) | 0.965 (inactive) | 1.05 (inactive) | 0.934 (inactive) | 0.918 (inactive) | 0.98 (inactive) | 0.988 (inactive) | 1.02 (inactive) | 1.03 (inactive) | 0.968 (inactive) | 1.03 (inactive) | 1.04 (inactive) | 1.01 (inactive) | 1.05 (inactive) | 0.0384 (active) | 0.986 (inactive) | 0.983 (inactive)
Flavobacterium 1 (Flavobacterium glaciei) | 0.25 (active) | 1.03 (inactive) | 1.04 (inactive) | 1.05 (inactive) | 0.922 (inactive) | 0.986 (inactive) | 1.02 (inactive) | 0.979 (inactive) | 0.922 (inactive) | 0.849 (inactive) | 0.793 (inactive) | 1.05 (inactive) | 0.965 (inactive) | 0.0158 (active) | 0.895 (inactive) | 0.915 (inactive)
